A short description of experiment [1]: compounds altering circadian rhythm period length – cell-based, LOPAC library, luminescence reporter (AID 2774; call rule not given here;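 note: values are relative to mean of DMSO wells on each plate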). As to conditions: circadian reporter cells, at 7 µM, actives lie on both sides.
The nature of experiment [2]: P. berghei load reduction in hepatocytes – cell-based, HepG2, luciferase luminescence, HepG2 viability, primary screen (AID 624349; in the data active = parasite load remaining mostly below about 12%, no sharp cut-off; inactive = mostly above about 10%;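 note: 100% = mean of DMSO negative control wells on the same plate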). As to conditions: P. berghei liver stage in HepG2, luciferase luminescence, concentration not given here; parasite load remaining: stronger effect = lower value; viability: measured here: HepG2 viability without parasites.
In experiment [3] the test system is Hepatitis C virus NS3 helicase. In words: blockers of NS3h binding to ssDNA – biochemical, fluorescence polarization, LOPAC1280 library, primary screen (AID 687035; in the data active = inhibition above about 37%). As to conditions: Purified HCV NS3 helicase, Cy5-dT15 ssDNA binding fluorescence polarization; stronger effect = higher value; concentration not given here. In general terms: In fluorescence polarisation assays a small probe gives low polarisation when free and higher when bound to something large.

A short description of experiment [4]: compounds altering Cy5-DNA-NS3h complex signal – biochemical, LOPAC1280, artefact control for HCV NS3 helicase inhibitor project (AID 687037; call rule not given here). As to conditions: Cy5-DNA-NS3h complex fluorescence interference counterscreen.
Experiment [5] is described as follows: viability loss with induced miR-34 in A549 – imaging, A549 dox-inducible miR-34, nuclei and caspase counts, primary screen (AID 1347080;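 active = compounds whose cell count with miR-34 switched on is under 0.7 times the count with it off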). The conditions noted are these: A549 miR-34 inducible, Hoechst nuclei count, 48 h.
Experiment [6] in a line: blockers of cellular phospholipid synthesis – cell-based, LOPAC library, screen 4, primary screen (AID 1347384; call rule not given here). The conditions noted are these: animal cells, phospholipid biosynthesis inhibition screen; at 10 µM.
Experiment [7] in a line: MELAS cybrid and Rieske KO viability enhancers – cell-based, MELAS cybrids, Rieske KO mouse fibroblasts, CellTiter-Glo, primary screen (AID 1508586;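 active = mean z-score across replicates of 1.96 or higher in either the MELAS or the Rieske mutant cell line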;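 note: z relative to plate mean and SD of compound and empty wells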). The conditions noted are these: low glucose. For orientation: Cellular ATP, detected with luciferase, serves as a proxy for viable cell number.
Experiment [8] in a line: galactose survival enhancers in mitochondrial complex I cybrids – cell-based, galactose medium, ATP luminescence, primary screen (AID 1645843;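 active = z-score of at least 1.8 in each of two replicates, scored against plate mean and spread of sample wells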;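 note: positive z means more ATP and so rescue of galactose-driven cybrid death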). The conditions noted are these: complex I mutant cybrid cells, 72 h, stronger effect = higher value.
The nature of experiment [9]: compounds altering HSF1 focus formation in cells – imaging, Selleck Cancer Library (AID 1347162; in the data active = plate-normalised HSF1 focus index below about 0.46). The conditions noted are these: human cells, HSF1 nuclear foci imaging, at 10 µM; SSMD: measured here: HSF1 foci SSMD mean; cell count: measured here: cell number; plate-normalised HSF1 focus index: stronger effect = lower value.
Experiment [10] can be described thus: drug combination growth inhibition, ovarian cancer – cell-based, oncology-focused library, rucaparib conditional, profiling panel (AID 1508598). The conditions noted are these: patient-derived ovarian cancer cells, CellTiter-Glo viability, 144 h, stronger effect = lower value.
Experiment [11] is described as follows: compounds altering viability of human ES cells (AID 493140; call rule not given here;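 note: cells exposed to compounds for four days before counting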). The conditions noted are these: human embryonic stem cell survival screen; stronger effect = higher value.
The nature of experiment [12]: chitosan synthesis blockers in C. neoformans – flow cytometry, Cibacron Brilliant Red staining (AID 1347148; call rule not given here;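 note: compound exposure lasted three days at 37 degrees C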). As to conditions: Cryptococcus neoformans chitosan, stronger effect = lower value; at 10 µM unless noted.
Setting [13] is: stronger effect = lower value, cell number ratio, induced over uninduced.
Where [14] appears, read: measured here: relative caspase fold change +Dox/-Dox.
The mark [15] stands for this setting: measured here: total cells with miR-34 induction, stronger effect = lower value.
[16] abbreviates: measured here: total cells without miR-34 induction.
[17] abbreviates: MELAS cybrid survival, CellTiter-Glo 48 h, stronger effect = higher value.
The mark [18] stands for this setting: Rieske KO mouse fibroblast survival, CellTiter-Glo 72 h.

Where “and” joins values, the source holds several entries; their conditions need not be identical. Equal values may be shown once. Calls of active or inactive are those of the source.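 Rule for the calls, unless noted: active = normalized viability below 100% at a tested concentration; inactive = the rest.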

In the case of `CC(C)NC[C@H](O)c1ccc(O)c(O)c1`, the period change in [1] is 0.03 h (inactive). Besides, the parasite load remaining in [2] was 71.3% (inactive). Besides, the viability (commonly a read-out of living cells in per cent, often relative to untreated cells) in [2] was 68.4%. The inhibition (in general, the relative decrease from the control value, in per cent) in experiment [3] was 3% (inactive) and -5% (inactive). Further, the fluorescence ratio (interference) in [4] was 1 (inactive) and 0.9 (inactive). Also, the fold change is 1.16 (inactive) and 1.1 (inactive) and 0.953 (inactive) in experiment [5] (setting [13]); 0.694 and 0.901 and 0.646 in experiment [5] (setting [14]). The cell count was 9390 and 11000 and 9560 in [5] (setting [15]); 8130 and 10100 and 10000 in [5] (setting [16]). In addition, the call in experiment [6] was inactive. Further, the z-score in [7] (setting [17]) was -0.508 (inactive); in experiment [7] (setting [18]) it was -0.956; in experiment [8], -1.02 (inactive) and -1.29 (inactive).

Regarding `COc1ccc(C2=NC(c3ccc(Cl)cc3)C(c3ccc(Cl)cc3)N2C(=O)N2CCNC(=O)C2)c(OC(C)C)c1` (stereo unspecified), the fold change in [5] (setting [13]) was 0.914 (inactive) and 0.912 (inactive) and 0.921 (inactive); in experiment [5] (setting [14]) it was 0.374 and 0.688 and 0.486. For the same molecule, the cell count in experiment [5] (setting [15]) was 2920 and 2710 and 7580; in [5] (setting [16]), 3200 and 2970 and 8230; in experiment [9] it was 7540. Further, the SSMD in experiment [9] is 2.83. Further, the plate-normalised HSF1 focus index in experiment [9] was 1.18 (inactive). Further, the z-score in [7] (setting [17]) is 0.254 (inactive) and -0.293 (inactive) and -0.371 (inactive); in [7] (setting [18]), 0.0375 and 0.393 and 0.654. Moreover, the viability is 120% (inactive) in experiment [10] (at 0.000305 µM, OCI-C5x cells, with rucaparib 10 µM, 100% = cells with rucaparib alone); 129% (inactive) in experiment [10] (at 0.000305 µM, OCI-C5x cells, without rucaparib); 108% (inactive) in experiment [10] (at 0.000305 µM, OCI-P5x cells, with rucaparib 20 µM, 100% = cells with rucaparib alone); 104% (inactive) in experiment [10] (at 0.000305 µM, OCI-P5x cells, without rucaparib); 116% (inactive) in experiment [10] (at 0.00122 µM, OCI-C5x cells, with rucaparib 10 µM, 100% = cells with rucaparib alone); 136% (inactive) in experiment [10] (at 0.00122 µM, OCI-C5x cells, without rucaparib). For the same molecule, the viability in [10] (at 0.00122 µM, OCI-P5x cells, with rucaparib 20 µM, 100% = cells with rucaparib alone) was 104% (inactive); in experiment [10] (at 0.00122 µM, OCI-P5x cells, without rucaparib) it was 93.6% (active); in experiment [10] (at 0.00488 µM, OCI-C5x cells, with rucaparib 10 µM, 100% = cells with rucaparib alone) it was 112% (inactive); in experiment [10] (at 0.00488 µM, OCI-C5x cells, without rucaparib), 124% (inactive); in [10] (at 0.00488 µM, OCI-P5x cells, with rucaparib 20 µM, 100% = cells with rucaparib alone), 96.2% (active); in experiment [10] (at 0.00488 µM, OCI-P5x cells, without rucaparib), 91.7% (active). Besides, the viability in experiment [10] (at 0.0195 µM, OCI-C5x cells, with rucaparib 10 µM, 100% = cells with rucaparib alone) was 110% (inactive); in [10] (at 0.0195 µM, OCI-C5x cells, without rucaparib) it was 128% (inactive); in experiment [10] (at 0.0195 µM, OCI-P5x cells, with rucaparib 20 µM, 100% = cells with rucaparib alone), 97% (active); in experiment [10] (at 0.0195 µM, OCI-P5x cells, without rucaparib), 93.4% (active); in [10] (at 0.0781 µM, OCI-C5x cells, with rucaparib 10 µM, 100% = cells with rucaparib alone), 108% (inactive); in experiment [10] (at 0.0781 µM, OCI-C5x cells, without rucaparib), 124% (inactive). The viability is 102% (inactive) in [10] (at 0.0781 µM, OCI-P5x cells, with rucaparib 20 µM, 100% = cells with rucaparib alone); 95.5% (active) in experiment [10] (at 0.0781 µM, OCI-P5x cells, without rucaparib); 113% (inactive) in experiment [10] (at 0.313 µM, OCI-C5x cells, with rucaparib 10 µM, 100% = cells with rucaparib alone); 115% (inactive) in experiment [10] (at 0.313 µM, OCI-C5x cells, without rucaparib); 97.6% (active) in experiment [10] (at 0.313 µM, OCI-P5x cells, with rucaparib 20 µM, 100% = cells with rucaparib alone); 86.9% (active) in experiment [10] (at 0.313 µM, OCI-P5x cells, without rucaparib). Further, the viability in experiment [10] (at 1.25 µM, OCI-C5x cells, with rucaparib 10 µM, 100% = cells with rucaparib alone) was 103% (inactive); in experiment [10] (at 1.25 µM, OCI-C5x cells, without rucaparib), 111% (inactive); in experiment [10] (at 1.25 µM, OCI-P5x cells, with rucaparib 20 µM, 100% = cells with rucaparib alone), 91.3% (active); in experiment [10] (at 1.25 µM, OCI-P5x cells, without rucaparib), 89.1% (active); in experiment [10] (at 5 µM, OCI-C5x cells, with rucaparib 10 µM, 100% = cells with rucaparib alone), 109% (inactive); in [10] (at 5 µM, OCI-C5x cells, without rucaparib), 104% (inactive). Besides, the viability in [10] (at 5 µM, OCI-P5x cells, with rucaparib 20 µM, 100% = cells with rucaparib alone) was 82.1% (active); in experiment [10] (at 5 µM, OCI-P5x cells, without rucaparib), 90.4% (active).

As for `CCCCCCCCC#CCC#CCC#CCCCC(=O)O`, the survival in experiment [11] was 97.9 (inactive). Further, the fold change in experiment [5] (setting [13]) is 0.872 (inactive) and 1.12 (inactive); in experiment [5] (setting [14]), 1.12 and 0.534. The cell count was 5490 and 6070 in experiment [5] (setting [15]); 6300 and 5430 in [5] (setting [16]). For the same molecule, the fold fluorescence in [12] was 6.11 (inactive).

With `CC/C=C\C/C=C\C/C=C\CCCCCCCCCC(=O)O`, the survival in [11] is 95.1 (inactive). Further, the fold change in experiment [5] (setting [13]) was 1.09 (inactive) and 1.03 (inactive); in [5] (setting [14]), 1.26 and 1.06. Further, the cell count was 5750 and 5880 in experiment [5] (setting [15]); 5250 and 5730 in experiment [5] (setting [16]). Also, in [12], the fold fluorescence is 4.88 (inactive).

For the origin of these results see PubChem BioAssay.
